The record followed here is the supplement of paper PMC13380429.

Structures are written as SMILES.

Assay [1] relates to Vero E6 infected with SARS-CoV-2. The assay can be described thus: morphology score (similarity to uninfected cells); higher = more like uninfected cells. The conditions noted are these: 24 h.
Assay [2] shares this test system. Description: SARS-CoV-2 infection rate relative to infected DMSO; higher = more infection, active = 60 or less. The conditions noted are these: 24 h.

As for `C1CCC(C(CC2CCCCN2)C2CCCCC2)CC1` (centres undefined) [perhexiline] (0.833333 µM), the morphology score in assay [1] was -0.219. Moreover, the SARS-CoV-2 infection rate in assay [2] was 114% (inactive).
In assay [1], `Cc1c(Cl)cccc1S(=O)(=O)Nc1nc(NCCc2ccccc2)nc2c1CN(Cc1ccccc1)CC2` (10 µM) gave a morphology score of 0.104. Besides, the SARS-CoV-2 infection rate in assay [2] is 94.5% (inactive).
Taken in the same sequence, the figures for `COc1ccc(Br)cc1S(=O)(=O)NC(=O)/C=C/c1ccccc1Cc1ccc2ccccc2c1` (10 µM) were 0.19 and 79.5% (inactive).
On to `COc1ccc(Cc2nccc3cc(OC)c(OC)cc23)cc1OC` [papaverine] (10 µM), for which the morphology score in assay [1] turned out to be 0.169. The SARS-CoV-2 infection rate in assay [2] was 105% (inactive).
For the compound `NC(=O)CC[C@H](N)C(=O)O` [L-glutamine] (10 µM), the morphology score in assay [1] amounted to 0.278. In addition, the SARS-CoV-2 infection rate in assay [2] is 94% (inactive).
For `CCc1ccc(C2=CC(C)(C)Sc3ccc(C#Cc4ccc(C(=O)O)cc4)cc32)cc1` (10 µM), in assay [1], the morphology score was -0.0119. Also, the SARS-CoV-2 infection rate in assay [2] is 111% (inactive).
As to `COc1ccc(-c2cc3nccn3c(Nc3ncccc3C(N)=O)n2)cc1OC` (0.833333 µM), the morphology score in assay [1] turned out to be 0.46. The SARS-CoV-2 infection rate in assay [2] is 27% (active).
`NCCCCN=C(N)N` [agmatine] (10 µM): the morphology score in assay [1] was determined as 0.0302. Also, the SARS-CoV-2 infection rate in assay [2] was 106% (inactive).
On to `O=C1NC(=O)/C(=C/c2ccc(-c3ccc(F)cc3O)o2)S1` (10 µM), for which the morphology score in assay [1] worked out at 0.146. In addition, the SARS-CoV-2 infection rate in assay [2] was 108% (inactive).
In assay [1], `Cc1cccc(C(=O)O)c1O` [hydroxytoluic-acid] (10 µM) yielded a morphology score of -0.137. For the same compound, the SARS-CoV-2 infection rate in assay [2] was 106% (inactive).
On to `Cn1cnnc1Sc1c([N+](=O)[O-])ncn1C` (10 µM), for which the morphology score in assay [1] amounted to 0.299. Also, the SARS-CoV-2 infection rate in assay [2] is 87% (inactive).
On to `CCc1ccc(CCOc2ccc(CC3SC(=O)NC3=O)cc2)nc1` (centres undefined) [pioglitazone] (10 µM), for which the morphology score in assay [1] is 0.077. In addition, the SARS-CoV-2 infection rate in assay [2] was 110% (inactive).
Turning to `CCCCC/C=C\C/C=C\C/C=C\C/C=C\CCCC(=O)Nc1ccc(O)cc1` (10 µM), the morphology score in assay [1] amounted to 0.0145. Further, the SARS-CoV-2 infection rate in assay [2] is 106% (inactive).
The compound `Cn1cc(-c2ccncc2)c(-c2ccc(OCc3ccc4ccccc4n3)cc2)n1` (10 µM) gave a morphology score in assay [1] of 0.927. In assay [2], the SARS-CoV-2 infection rate was 8% (active).
Taken in the same sequence, the figures for `Cc1cnc(C(=O)NCCc2ccc(S(=O)(=O)NC(=O)NC3CCCCC3)cc2)cn1` [glipizide] (10 µM) were 0.218 and 96% (inactive).
In turn, `CC(C)c1cc2c(cc1S(=O)(=O)O)[C@@]1(C)CCC[C@@](C)(C(=O)O)[C@@H]1CC2` [ecabet] (10 µM) yielded a morphology score in assay [1] of 0.0527. Besides, the SARS-CoV-2 infection rate in assay [2] is 102% (inactive).
Take `OB1OCc2cc(F)ccc21` [tavaborole] (10 µM): the morphology score in assay [1] turned out to be 0.00492. The SARS-CoV-2 infection rate in assay [2] was 108% (inactive).
Taken in the same sequence, the figures for `CC(C)C[C@H](NC(=O)CNC(=O)c1cc(Cl)ccc1Cl)B1OC(=O)C(CC(=O)O)(CC(=O)O)O1` [ixazomib-citrate] (0.833333 µM) were 0.101 and 106% (inactive).
`CN1CCC(NC(=O)c2cc(-c3c(O)cc(O)cc3Oc3ccc([N+](=O)[O-])cc3)on2)CC1` (0.833333 µM) yielded a morphology score in assay [1] of 0.247. Moreover, the SARS-CoV-2 infection rate in assay [2] is 95.5% (inactive).
With `O=C(Nc1ccccc1F)N[C@H]1N=C(c2ccccc2)c2ccccc2NC1=O` (10 µM), in assay [1], the morphology score is -0.135. Also, the SARS-CoV-2 infection rate in assay [2] was 113% (inactive).
As for `CCCCCCNC(=O)Nc1ccc(S(=O)(=O)Nc2ccc(CCNC[C@H](O)COc3ccc(O)cc3)cc2)cc1` (10 µM), the morphology score in assay [1] is -0.167. In addition, the SARS-CoV-2 infection rate in assay [2] was 112% (inactive).
In assay [1], `Cc1ncc(CO)c(/C=N/NC(=O)c2ccncc2)c1O` [pyridoxal-isonicotinoyl-hydrazone] (10 µM) yielded a morphology score of -0.0797. In assay [2], the SARS-CoV-2 infection rate is 100% (inactive).
Taken in the same sequence, the figures for `NC(=O)c1ccc[n+]([C@@H]2O[C@H](COP(=O)([O-])OP(=O)(O)OC[C@H]3O[C@@H](n4cnc5c(N)ncnc54)[C@H](O)[C@@H]3O)[C@@H](O)[C@H]2O)c1` [nadide] (10 µM) were -0.0496 and 94% (inactive).
Take `CN(CCc1ccc(Cl)c(Cl)c1)CCN1CCCC1` (10 µM): the morphology score in assay [1] came to 0.355. For the same compound, the SARS-CoV-2 infection rate in assay [2] is 74.5% (inactive).
`Nc1ncn([C@H]2C[C@H](O)[C@@H](CO)O2)c(=O)n1` [decitabine] (10 µM): in assay [1], the morphology score came out at 0.0186. The SARS-CoV-2 infection rate in assay [2] was 104% (inactive).
`N#CN=C(NCCCCCCOc1ccc(Cl)cc1)Nc1ccncc1` (10 µM): the morphology score in assay [1] is -0.0862. In addition, in assay [2], the SARS-CoV-2 infection rate was 96.5% (inactive).
Take `CCCCCCOc1nsnc1C1=CCCN(C)C1` [xanomeline] (10 µM): the morphology score in assay [1] was 0.44. Besides, the SARS-CoV-2 infection rate in assay [2] is 71.5% (inactive).
The compound `CCC(=O)c1ccc(OCC(O)CN2CCN(c3ccccc3)CC2)cc1` (centres undefined) [centpropazine] (10 µM) had a morphology score in assay [1] of 0.0954. For the same compound, the SARS-CoV-2 infection rate in assay [2] is 93.5% (inactive).
In assay [1], `CC[C@@H](C(N)=O)N1CCCC1=O` [levetiracetam] (10 µM) showed a morphology score of 0.0141. The SARS-CoV-2 infection rate in assay [2] is 109% (inactive).
`CC(C)(Sc1cc(C(C)(C)C)c(O)c(C(C)(C)C)c1)Sc1cc(C(C)(C)C)c(O)c(C(C)(C)C)c1` [probucol] (10 µM) returned a morphology score in assay [1] of 0.0913. Further, the SARS-CoV-2 infection rate in assay [2] is 100% (inactive).
With `CCCCCCCCCCCCc1ccc(S(=O)(=O)Nc2nncs2)cc1` (10 µM), the morphology score in assay [1] was determined as 0.158. In addition, the SARS-CoV-2 infection rate in assay [2] is 93% (inactive).
In assay [1], `CC(=O)SC[C@@H](C)C(=O)N1CCC[C@H]1C(=O)N[C@@H](Cc1ccccc1)C(=O)O` [alacepril] (10 µM) displayed a morphology score of 0.171. In addition, the SARS-CoV-2 infection rate in assay [2] was 108% (inactive).
